# Rows were chosen to be rich in hits. Some 9.3% of all compounds tested hit in one or more screens of this group.
# A340 absorber: compounds absorbing at 340 nm | fold change at 10 µM | 65,000 tested, under 10 active | compound absorbance at 340 nm, fold over control;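 active means at 10 µM dose, initial 340 nm absorbance at least 2 fold that of control wells; inactive means change under 2 fold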;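 further: initial absorbance extrapolated from kinetic A340 decline of NADH oxidation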
# M1 antag: blocks the rat M1 muscarinic receptor response to acetylcholine. P08482. CHO-M1 cells, Fluo-4 calcium, ACh EC80 antagonist mode; stronger effect = lower value. B-score at 10 µM. 3.4% of 64,000 active;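 active means calcium fluorescence response, raw or row-and-column corrected B-score, differing from the plate sample mean either way at a set confidence level, mostly lower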
# Target sequence (P08482 whole entry, looked up): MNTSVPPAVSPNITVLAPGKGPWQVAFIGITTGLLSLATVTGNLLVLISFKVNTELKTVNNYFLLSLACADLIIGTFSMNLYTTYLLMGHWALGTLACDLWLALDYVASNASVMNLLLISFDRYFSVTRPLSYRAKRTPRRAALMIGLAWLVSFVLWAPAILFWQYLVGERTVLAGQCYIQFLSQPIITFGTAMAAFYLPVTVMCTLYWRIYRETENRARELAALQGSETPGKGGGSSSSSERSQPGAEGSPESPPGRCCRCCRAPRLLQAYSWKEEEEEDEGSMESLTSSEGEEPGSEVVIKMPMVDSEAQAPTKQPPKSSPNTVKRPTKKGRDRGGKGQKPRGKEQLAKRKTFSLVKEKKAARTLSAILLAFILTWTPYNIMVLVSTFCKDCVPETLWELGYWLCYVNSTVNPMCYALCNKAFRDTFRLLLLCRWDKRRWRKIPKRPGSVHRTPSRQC
# NADH coupling: blocks coupling enzymes of NAD/NADH assays | IC50, µM (top dose mostly 10 µM), without a hit: top-dose inhibition | coupled PK/LDH NADH assays, four targets | 0.02% of 65,000 active | AID 774;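 active means single-dose screening hits from any of four coupled enzyme assays that gave an IC50 when retested across doses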;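 further: the DPM-DC format reads NADH fluorescence rather than 340 nm absorbance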
# Fluor 339 460: intrinsic fluorescence of library compounds, ex339/em460 – biochemical, MLSMR library, data from DPM-DC assay, artefact control, profiling panel. fluorescence fold increase at 10 µM. compound autofluorescence, ex339/em460 nm, NADH buffer; stronger effect = higher value; 1 = no-compound wells, NADH background. 5.5% of 65,000 active;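 active means at 10 µM, mean starting fluorescence two-fold or more over control wells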;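 further: signal is the first read of a kinetic run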
# M1 ag: agonists of M1 muscarinic receptor. CHO-M1 cells, Fluo-4 calcium fluorescence, agonist mode; stronger effect = higher value. B-score at 10 µM. 3% of 64,000 active. AID 626;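 active means fluorescence rise, raw or as B-score row- and column-corrected plate score, outside the 99.7% band of its plate's samples, either direction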
# mHtt clearance: compounds clearing mutant huntingtin protein | HeLa Exon1htt(103Q)mCFP, aggregate imaging; zero = plate's median compound well | inhibition, % at 1.5 µM | 0.42% of 47,000 active | AID 853;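 active means inhibition of aggregate fluorescence above about 70%, also judged a hit by eye on the cell image, limit read from the data, passing the limit was not always enough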;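 further: cells exposed to compound for three days before fixation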
# M1 antag conf: confirmation of rat M1 muscarinic receptor antagonists. CHO-M1 cells, Fluo-4 calcium, ACh EC80 antagonism; stronger effect = lower value. 43% of 1,700 active. AID 677. shares compounds with M1 antag. calcium response (max-min fluorescence) at 10 µM;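 active means calcium response below the same-plate mean of wells given acetylcholine alone at its 80%-effect dose, minus 3 SD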;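 further: raw fluorescence intensity difference in arbitrary instrument units and not normalized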
# mGluR4 antag: acts on human mGluR4 in M1 antagonist selectivity test | shares compounds with M1 antag | CHO-mGluR4 calcium flux, Fluo-4 fluorescence, glutamate EC80; stronger effect = lower value | fluorescence response (max-min) at 10 µM | 0.9% of 1,700 active;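 active means fluorescence response below the plate's average for near-maximal glutamate wells, less 3 SD of those wells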;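 further: raw unnormalized fluorescence span taken in the window right after glutamate addition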
# Active calls of the source: *; . = no result shown.
SMILES,A340 absorber,M1 antag,NADH coupling,Fluor 339 460,M1 ag,mHtt clearance,M1 antag conf,mGluR4 antag
O=C(O)c1cc(-c2ccco2)[nH]n1,1,.,2%,1.1,.,.,.,.
CCSc1nc2c(c(=O)n(C)c(=O)n2C)n1Cc1ccc(Cl)cc1,0.99,-3.7*,2%,1.1,0.44,-45,410,225
CN1CCN(CC(=O)n2c3c(c4ccccc42)CCCC3)CC1,0.99,-2.9*,6%,1.1,2.4,.,457*,285
CCCCn1nnc(NC(=O)CC23CC4CC(CC(C4)C2)C3)n1,1.1,0.32,0%,1.1,0.19,.,.,.
COc1ccc(-c2noc(CSc3nc4ccccc4c(=O)n3-c3ccccc3)n2)cc1OC,1,-3.9*,4%,1,0.0052,.,671,235
CC1CCN(CCc2nc3cc(NC(=O)Nc4ccccc4)ccc3n2C)CC1,0.97,-10*,4%,1.1,-1.1,12,302*,209
C=CCn1c(=O)c(C(=O)Nc2ccccc2C(=O)OCC)c(O)c2ccccc21,1,-2.5*,2%,1.1,-0.16,.,623,247
CCN(CCNS(=O)(=O)c1ccc2[nH]c(=O)sc2c1)c1ccccc1,0.99,-2.4*,6%,1.1,-2.1,-2,601,156*
Cc1ccc(-c2nnc(N3CCN(C(=O)CSc4ncn[nH]4)CC3)c3ccccc23)cc1,1.1,-2.9*,4%,1.1,0.97,.,484,225
N=c1c2c(-c3ccccc3)c(-c3ccccc3)n(Cc3ccco3)c2ncn1Cc1ccco1,1,-0.062,4%,1.1,1.6,.,.,.
CCN(CCCNC(=O)C1CCN(S(=O)(=O)c2cccc3nonc23)CC1)Cc1ccccc1,1,-6.8*,7%,0.99,-0.1,.,304*,166
Cc1nn(C(C)C(=O)O)c2ccccc12 (configuration not stated),1,-0.029,6%,1,0.16,.,.,.
N#CCSc1nnc(Cc2cccc3ccccc23)n1C1CCCCC1,1,-0.76,7%,1.1,0.019,27,.,.
Cc1ccc(S(=O)(=O)NC(CC(=O)NCc2ccco2)c2ccco2)cc1 (configuration not stated),1.1,-4.7*,3%,1.1,-1,18,684,197
CCN1CCCC1CNC(=O)c1cc2c(-c3cccc(OC)c3)nn(C)c2s1 (configuration not stated),1,-2.8*,8%,5*,0.3,.,570,257
CC(C)(C)NC(=O)Cn1ccc(=N)c2ccccc21,1.1,-2.5*,3%,1.2,-0.05,14,476,192
COc1cccc(-c2cc(C(=O)Nc3ccccc3SC)no2)c1,1,0.52,5%,1.4,1,-24,.,.
COc1ccc(Nc2nc(N3CCCC3)nc3ccccc23)c(OC)c1,1.2,-8.1*,12%,1.7,-0.69,-87,342*,188
Cc1cc2ncn(C(=O)c3c(-c4ccccc4Cl)noc3C)c2cc1C,1.1,-5.5*,6%,1,-1.3,.,264*,213
Cc1ccc(S(=O)(=O)N2CCN(C3CCN(Cc4ccccc4)CC3)CC2)cc1,1,-15*,8%,1,-0.031,.,292*,265
COc1ccc(C2C(C(=O)N3CCOCC3)c3ccccc3C(=O)N2c2ccc(OC)cc2)cc1 (configuration not stated),1,-13*,0%,1.1,-0.19,-45,701,232
CC(C)Sc1nnc([C@H](Cc2c[nH]c3ccccc23)NC(=O)OC(C)(C)C)o1,.,.,.,.,.,-32,.,.
O=C(CN1CCN(C(=O)c2ccco2)CC1)Nc1ccc2c(c1)OCCO2,1,-0.0039,4%,1.1,-0.3,-14,.,.
CN(C)C(CNC(=O)C1CCCN(C(=O)c2ccc(Cl)cc2)C1)c1ccco1 (configuration not stated),1,-3.6*,3%,1.2,-0.016,-6,666,267
CCN(CC)CCNC(=O)c1c(C)oc2cc(Br)c(OC)cc12,1,-0.37,2%,1.1,-0.34,.,.,.
SMILES,A340 absorber,M1 antag,NADH coupling,Fluor 339 460,M1 ag,mHtt clearance,M1 antag conf,mGluR4 antag
O=C(NC(NC(=S)Nc1cccc(Cl)c1)C(Cl)(Cl)Cl)OCc1ccccc1 (configuration not stated),.,.,.,.,.,-26,.,.
COc1ccc(-c2nc3n(n2)C(c2ccccc2Cl)C(C(N)=O)=C(C)N3)cc1 (configuration not stated),1,-3*,3%,1.2,0.34,.,626,245
Cc1cc(NCCN2CCOCC2)n2nc(C)c(-c3ccccc3)c2n1,0.99,0.02,3%,1.1,0.018,.,.,.
CN(C(=O)CSc1nc(-c2ccc(F)cc2)cs1)C1CCS(=O)(=O)C1 (configuration not stated),1,-3.1*,4%,1.1,-0.17,.,407,210
CS(=O)(=O)Nc1ccc(C(=O)NCc2ccco2)cc1,0.99,1.1,4%,1.1,-0.13,6,.,.
CCOc1ccc(NC(=O)CN(c2ccc(OC)cc2)S(C)(=O)=O)cc1,1.1,-3.5*,0%,1.1,-0.69,.,612,241
CN(C)c1nc(N)nc(CSc2nnnn2-c2ccccc2)n1,.,.,.,.,.,4,.,.
CC(C)CCNC(=O)C(C)N(Cc1ccc(F)cc1)C(=O)c1ccc(CN2CCCCC2)o1 (configuration not stated),0.98,-3.2*,3%,1,-0.14,32,595,219
CCOC(=O)Cc1csc(NC(=O)CSc2nnc(-c3ccc(C)cc3)o2)n1,1,-0.22,3%,1.1,-0.13,.,.,.
CCN1CCN(C(C(=O)NC2CCCC2)c2ccc(Cl)cc2)CC1 (configuration not stated),1,-1.5,2%,1.1,0.11,.,.,.
O=C(NCCN1CCOCC1)C1CCC(=O)N1C1CCCCC1 (configuration not stated),0.99,-1.4*,3%,1.1,1.2,.,457,188
Cc1ccc(/C=C2\CCC3=C2OC(N)=C(C#N)C3c2ccc(C)cc2)cc1 (configuration not stated),.,.,.,.,.,6,.,.
O=C(NC1CCCCC1)C(c1ccccc1)N1CCc2ccccc21 (configuration not stated),.,.,.,.,.,14,.,.
C=CCn1c(=O)c2ccccc2n2c(SCc3c(C(=O)OCC)oc4ccccc34)nnc12,1,-0.49,4%,1,0.04,.,.,.
Cc1cc(NC(=O)CSc2nnc(C)c(=O)[nH]2)no1,1.1,-2.3*,7%,1.1,0.25,.,676,240
COCCN(Cc1cc2ccc(C)cc2n2nnnc12)Cc1nnnn1C(C)(C)C,.,.,.,.,.,-8,.,.
C=CCOc1c(Br)cc(CNn2nnnc2N)cc1OC,1,-0.0082,3%,1.1,-0.56,-43,.,.
CCOC(=O)c1ccc(N2C(=O)CC(N3CCN(C/C=C/c4ccccc4)CC3)C2=O)cc1 (configuration not stated),1.1,-3.8*,1%,1.1,-2.1,-68,494*,231
COC(=O)C(C(=O)N1CCN(C)CC1)C1CCCCCC1 (configuration not stated),1.1,-3.3*,2%,1.1,-0.41,-70,527,228

# Source: PubChem (several laboratories)
